# Rows were chosen to be rich in hits. Some 21% of all compounds tested hit in one or more screens of this group.
# DRD3 antagonist = blocks the human D3 dopamine receptor | D3R cells, DiscoveRx beta-arrestin luminescence, antagonist mode; stronger effect = lower value | max response, negative = inhibition, % | 2.5% of 360,000 active; in the data active = max response below about -50%; inconclusive = no clear call, values can overlap the other calls
# Target sequence (P35462 whole entry, looked up): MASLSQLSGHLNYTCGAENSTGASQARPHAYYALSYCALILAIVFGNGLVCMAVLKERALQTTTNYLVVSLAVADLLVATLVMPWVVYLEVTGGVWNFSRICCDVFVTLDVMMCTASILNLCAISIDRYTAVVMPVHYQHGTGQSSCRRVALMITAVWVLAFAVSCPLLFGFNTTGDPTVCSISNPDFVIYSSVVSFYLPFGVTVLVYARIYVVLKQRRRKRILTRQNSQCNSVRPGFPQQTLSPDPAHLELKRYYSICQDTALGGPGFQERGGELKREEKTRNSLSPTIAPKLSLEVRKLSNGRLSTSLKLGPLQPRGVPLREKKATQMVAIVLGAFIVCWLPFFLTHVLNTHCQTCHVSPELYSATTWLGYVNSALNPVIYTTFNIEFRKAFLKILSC
#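 Cells expressing the human receptor were seeded at 1500 cells/well, incubated overnight at 37 degrees C in 5% CO2, then exposed to library compounds with dopamine controls for 90 minutes at 37 degrees C before luminescent detection.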
# IL-1B inflam inh = inhibitors of inflammasome signaling (IL-1 beta secretion) | THP-1 LPS/ATP IL-1B secretion, AlphaLISA, 16 h; stronger effect = lower value | activity change, % at 57.5 µM | 4.7% of 360,000 active | AID 743279; in the data active = activity change below about -50%; inconclusive = mostly about -30% to -49%
#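 THP-1 cells pretreated 1 hr with compounds (up to 57.5 uM final), then stimulated with LPS (250 ng/mL final) plus ATP (1.25 mM final); secreted IL-1B measured by AlphaLISA after 16 hr, decreased signal indicating inhibition.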
# TDP1 cell CPT = DT40-hTDP1 cell growth loss with CPT; chicken DT40 Tdp1-/-;hTDP1 cells + 20 nM CPT, ATP luminescence, 48 h; Potency, µM (highest dose often 46.2 µM), most hits filed as inhibitors; 12% of 420,000 active; also: nearly all actives have a fitted effect of over 55% in size
#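 Cell growth measured by CellTiter-Glo luminescence after a minimum 48 h, 37 C compound exposure with 20 nM CPT in Tdp1-knockout DT40 cells stably expressing hTDP1, seeded 400/well; qHTS titration format.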
# D3 ag = agonists of human D3 dopamine receptor. P35462. max activation, %. D3R DiscoveRx beta-arrestin cells, luminescence, 90 min. 0.58% of 410,000 active; in the data active = max activation above about 30%
#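 Cells at 1500/well, incubated overnight, then treated with pinned compounds (dopamine as control) for 90 min at 37 degrees C. DiscoveRx reagent added for 30 - 60 minutes at room temperature; luminescence read.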
# TDP1 cell noCPT = qHTS for Inhibitors of human tyrosyl-DNA phosphodiesterase 1 (TDP1): qHTS in cells in absence of CPT; DT40 Tdp1-/- hTDP1 cells, no CPT, ATP luminescence, 48 h; Potency, µM (top dose mostly 46.2 µM), usual class: inhibitors; 15% of 420,000 active; AID 686978, 2013; also: nearly all actives have a fitted effect of over 55% in size
#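 Seeded 400 DT40-hTDP1 cells/well (vehicle DMSO, no 20 nM CPT); pinned compounds; ≥48 hr at 37 °C; CellTiter-Glo luminescence as viability measure.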
# ClpP mod = qHTS Assay for Activators of ClpP. ATP-dependent Clp protease proteolytic subunit (Bacillus subtilis (strain 168)), P80244. purified B. subtilis ClpP, FRET peptide cleavage, 20 min. Potency, µM (top dose mostly 57.5 µM). 1.9% of 340,000 active; active = well fitted falling curve with a large enough effect; inconclusive = small, poorly fitted or top-dose-only effect; inactive = no such curve, though single readings can be large or run the other way; also: the source files actives as falling curves though it sought activators and does not explain the sign; nearly all actives have a fitted effect of over 65% in size
#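 Buffer: 100 mM Tris/HCl pH8, 100 mM KCl, 0.05% low protease BSA, 2.5% glycerol, 0.01% Tween-20. ClpP 10 microg/mL final; 20 min RT; delta FRET normalized to ADEP and DMSO controls.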
# A number is an active result; . = inactive; ? = inconclusive; / = no result given. Unless noted, calls follow the shape of the dose curve; as a rule, active = well fitted inhibition curve with a large enough effect; inconclusive = small, poorly fitted or top-dose-only effect; inactive = flat fitted curve, though single readings scatter.
SMILES,DRD3 antagonist,IL-1B inflam inh,TDP1 cell CPT,D3 ag,TDP1 cell noCPT,ClpP mod
Cc1cccc(NC(=O)CSc2nc3ccccc3nc2N2CC(C)OC(C)C2)c1 (stereo not drawn),.,.,?,.,?,?
CCn1c2ccccc2c2cc(NC(=O)C(=O)N3CCOCC3)ccc21,?,?,.,.,.,/
CC(C)(C)OC(=O)N1CCC(c2c(C(=O)N3CCCCC3)cnn2-c2ccc(F)cc2)CC1,/,/,.,.,?,.
COC(=O)c1ccc2nc(-c3cccc(Cl)c3)c(Cc3ccccc3OC)n2c1,.,.,16µM,.,23µM,.
COc1ccc(Cl)cc1NC(=O)CCCN1C(=O)C(c2ccccc2)Oc2cccnc21 (stereo not drawn),/,/,18µM,.,23µM,.
COc1ccc(N(Cc2ccccc2)C(=O)c2nc(SC)ncc2Cl)cc1,/,/,10µM,.,5.2µM,.
Nc1nc(CN2CCc3ccccc3C2)nc(Nc2ccccc2)n1,?,.,?,.,?,.
O=C(O)CCCCC1SCC2NC(=O)NC21 (stereo not drawn),.,-56,.,.,.,.
COC(=O)c1ccc(C2c3c(oc4ccccc4c3=O)C(=O)N2CCCN2CCOCC2)cc1 (stereo not drawn),.,.,21µM,.,?,.
CC1CCN(C(=O)CN2C(=O)NC(C)(c3ccc4ccccc4c3)C2=O)CC1 (stereo not drawn),.,.,18.4µM,.,16.4µM,.
Cc1c(C(=O)N2CCOCC2)oc2c1-c1nn(CC(=O)NCc3ccccc3)cc1CC2,/,/,?,.,?,.
CCCc1c(C)nn(C(=O)/C(C#N)=N/Nc2ccccc2[N+](=O)[O-])c1C,?,.,.,.,.,/
CCCCCCC(=O)N1CCC(c2nc3c(nnn3Cc3ccccc3Cl)c(=O)[nH]2)CC1,.,.,18µM,.,?,.
C[C@H]1CN([C@@H](C)CO)C(=O)CCCn2nncc2CO[C@@H]1CN(C)C(=O)c1ccncc1,.,.,.,.,.,.
CCOC(=O)c1c(-c2ccccc2)oc2ccc(NS(=O)(=O)c3ccccc3)cc12,/,/,?,.,.,.
COc1ccc(C)cc1NC(=O)CSCc1ccccc1C,.,.,.,.,?,.
COc1ccccc1N1C(=O)C2CC=CC(C)C2C1=O (stereo not drawn),.,.,.,.,.,3.2µM
COc1ccccc1N1CCN(CCN(C(=O)C2CCCCC2)c2ccccn2)CC1,-85,.,?,.,23µM,.
COC(=O)/C=C/c1ccccc1CN1[C@@H](CC(=O)OC)c2ccccc2S1(=O)=O,.,.,.,.,.,.
OC(c1ccccc1)c1nc(-c2csc3ccccc23)cs1 (stereo not drawn),.,.,?,.,.,.
C=CCN1C(=O)OC2(CCCCC2)C1(C)O (stereo not drawn),.,.,.,.,.,.
COc1ccccc1N1CCN(S(=O)(=O)CCNC(=O)COc2ccccc2)CC1,.,.,?,.,?,.
COC(=O)CC1Oc2ccc(C)cc2NC1=O (stereo not drawn),.,.,.,.,.,.
COc1ccc(NC(=O)CC2SC(=O)NC2=O)cc1 (stereo not drawn),.,.,2.3µM,.,5.8µM,/
CC(C)=CCn1c2ccc(NC(=O)Nc3cccnc3)cc2c(=O)n1C,.,.,.,.,?,.
SMILES,DRD3 antagonist,IL-1B inflam inh,TDP1 cell CPT,D3 ag,TDP1 cell noCPT,ClpP mod
CC(C)(C)OC(=O)NCCC(=O)N/N=C/c1ccc2ncccc2c1,.,.,.,.,?,.
CC(C)(C)c1cnnn1-c1ccc(C(=O)CCl)cc1,?,-106,1.3µM,.,1.8µM,.
CC(C)(C)C(=O)[C@@H]1[C@@H]2C(=O)N(c3ccc4c(c3)OCCO4)C(=O)[C@@H]2C2c3ccccc3C=CN21 (stereo partly drawn),?,.,?,.,23µM,.
Nc1ncnc(N2CCc3ccccc32)c1[N+](=O)[O-],.,.,5.8µM,.,7.3µM,.
C=CCC(=O)N1CCCC(CCC(=O)NCc2ccccc2F)C1 (stereo not drawn),.,.,.,.,.,.
COc1ccccc1CN(C)C(=O)c1cc(-c2cccs2)nc2ccccc12,.,.,?,.,16µM,/
